Compounds without any hit were thinned out: in the full panel of roughly 83,000, 20% have a hit.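 Testing used 96-well plates and a 48-hour single-concentration exposure. Example: -40 means 40% of the starting cells died.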 Values without a mark were called inactive. The source made the active and inactive calls. How the source made its calls: active means growth percent below 10; inactive means the rest.

For this experiment, the system named is MDA-MB-468 breast. The experiment is described as follows: NCI-60 one-dose screen, 48 h (100 = growth as untreated, 0 = no growth, -100 = all killed). Particulars: 10 µM unless noted.
With `NC(=O)C1CCCN(Cc2c[nH]c3ccccc23)C1` (stereo not given), the growth is 97.7%. The result for `COc1cc(-c2cc(/C=C/C(=O)c3ccc(Cl)c(Cl)c3)[nH]n2)cc(OC)c1OC` reads 7.24% (active); that for `COc1ccc(-c2cc(/C=C/C(=O)c3ccc(OC)c(OC)c3)[nH]n2)cc1`, 21.4%; that for `CCN1C(=O)N(CC)C2C1NN=c1s/c(=C\c3ccccc3)c(=O)n12` (stereo not given), 22.5%. As for `CCOC(=O)C(Cc1ccccc1)n1c(O)c(/C=N/c2ncc(Cc3ccc(Cl)cc3Cl)s2)sc1=S` (stereo not given), the growth was -0.681% (active). For `Cn1nc(N)c2cc([C@@H]3Nc4ccc5[nH]ncc5c4[C@H]4C5CCC(C5)[C@@H]34)ccc21` (stereo not given in full) the value was -2.64% (active); for `COc1ccc2c(c1)C(=O)c1c-2c(OCCCN(C)C)nc2cc(Br)ccc12`, 67.5%. As for `C=C(C)[C@@H]1CC[C@]2(C(=O)NNC(=O)c3cccnc3)CC[C@]3(C)[C@H](CC[C@@H]4[C@@]5(C)CCCNC(C)(C)[C@@H]5CC[C@]43C)[C@@H]12`, the growth is 79.8%. For `CCN(CC)c1ccc(N=Nc2cc(Cl)ccc2Cl)c(NC(=O)CCC(=O)O)c1` the value was 107%; for `CCc1c(Nc2ccc(C)cc2)nc(N)[nH]c1=O`, 94.5%. With `COc1cccc(C(=O)NNc2nc(Cl)nc(Cl)n2)c1`, the growth is 102%. For `Cc1nn(-c2ccc(-c3ccc(OC(F)(F)F)cc3)cc2)c2nc(Cc3ccccc3)nc(N)c12` the value was 46%; for `Oc1ccc(N=Nc2nccs2)c(O)c1`, 48.5%; for `O=C(CCCCCCSc1nc(-c2ccccc2)cc(-c2ccc(Cl)cc2)n1)NO`, 4.78% (active). Consider `COc1c(N2CC3CCCNC3C2)c(F)cc2c(=O)c(C(=O)N/N=C/c3ccc(Br)cc3)cn(C3CC3)c12` (stereo not given), for which the growth was 97%. As to `Cc1ncc(C(=O)Nc2ccc(CN3CCN(C)CC3)c(C(F)(F)F)c2)cc1C#Cc1cncc2ncccc12`, the growth was 99.3%.

For the compound `CC(C)=CCc1c2c(c(O)c3c1O[C@]14C(=C[C@@H]5C[C@H]1C(C)(C)O[C@@]4(C/C=C(/C)C(=O)O)C5=O)C3=O)CC(O)C(C)(C)O2` (stereo not given in full), the growth was -55.7% (active). For `C=C(C)[C@@H]1CC[C@]2(C(=O)NCCNCCNC(=O)OC(C)(C)C)CC[C@]3(C)[C@H](CC[C@@H]4[C@@]5(C)CCC(=O)C(C)(C)[C@@H]5CC[C@]43C)[C@@H]12` the value was 53.5% [100 µM]; for `CN1C=CN(Cc2ccc(-c3ccccn3)nc2)[CH-]1.CN1C=CN(Cc2ccc(-c3ccccn3)nc2)[CH-]1.[Au+3]`, -19.2% (active). The result for `COc1ccc2c(=O)cc(C(Cl)(Cl)Cl)oc2c1` reads -81.2% (active); that for `O=S(=O)(NCCNc1nccc(-c2c(-c3cccc(F)c3)nc3sccn23)n1)c1ccc(Cl)cc1`, 64.5%; that for `O=C(Nc1ccc(Cl)cc1)Nc1nc2ccc([N+](=O)[O-])cc2s1`, -36.7% (active). The result for `Cc1cc(N/N=C/c2nc(-c3ccc(Br)cc3)oc2C)c2cc(Cl)ccc2n1` reads 25.8%. In the case of `COc1ccc(Nc2ncccc2C(=O)NCc2cn(Cc3cc(OC)cc(OC)c3)nn2)cc1`, the growth is 103%. For `C/C(=C(/c1ccc(Cl)cc1)c1ccc(OCCN2CCCCCC2)cc1)c1ccccc1` the value was 72.5%; for `Cc1cccc2c(=O)c3c(sc12)c(NCc1ccccc1)nc1ccccc13`, -12.7% (active). The result for `O=C(C[n+]1ccccc1Cl)c1ccc2c(c1)CCCC2` reads 45.1%. For `COc1cc2nc(-c3ccc(Cl)cc3)cc(OCCCN3CCOCC3)c2cc1OC` the value was 59.9%; for `COc1ccc(CN2CCC(N3CCCC3=O)c3cc(Cl)ccc32)cc1` (stereo not given), 114%. With `CC(=O)c1cc(C(=O)c2ccc3c(c2)Sc2ccccc2N3)c2cc(C)ccn12`, the growth was -3.41% (active). Consider `CCN(CC)c1ccc(C(O)C2=CC(=O)c3ccccc3C2=O)cc1` (stereo not given), for which the growth was -53% (active).

As to `COC(=O)c1ccc2[nH]c(O)c(C(=Nc3ccc(N(C)C(=O)CN4CCN(C)CC4)cc3)c3ccc(N)cc3)c2c1`, the growth was 62%. As to `CCN1C(=O)N(CC)C2C1NN=c1s/c(=C3\C(=O)Nc4ccccc43)c(=O)n12` (stereo not given), the growth was -20.9% (active). The result for `COC1=CC(c2ccc[nH]2)=N/C1=C\c1[nH]c(C)c(C(=O)CCCCC(=O)Oc2ccc3c(c2)CCC2C3CC[C@]3(C)[C@@H](O)CC[C@@H]23)c1C` (stereo not given in full) reads 52.2%; that for `CNC(=O)Nc1ccc(Nc2cc(-c3ccc(-n4cccn4)cc3)[nH]n2)c(C)c1`, 96.3%. For `O=c1[nH]c(=S)c2c(n1CCCO)CCC2` the value was 106%; for `COc1cc2ncnc(Nc3ccc(F)c(Cl)c3)c2cc1NC(=O)/C=C/CN1CCCCC1`, -82.2% (active); for `CCCCCCCCCCCCCC[n+]1ccc(C)cc1`, -29.9% (active). For the compound `COc1ccc(C(=O)COC(=O)[C@H](C[Se][Se]C[C@H](NC(=O)c2ccc(Br)cc2F)C(=O)OCC(=O)c2ccc(OC)cc2)NC(=O)c2ccc(Br)cc2F)cc1`, the growth was -51.3% (active). The result for `COc1cc2ccc(C(C)=O)cc2cc1OC` reads 106%.

For the origin of these results see PubChem BioAssay (NCI).
